Measured values published in the supplement of paper PMC12645437, “Orthogonal IMiD-Degron Pairs Induce Selective Protein Degradation in Cells” (ACS Chemical Biology, 2025).
Whole data set: some 8,300 sequences, median “log2 fold change of degron read counts, EGFP-low vs EGFP+ sorted cells (limma voom), compound-induced degradation” near -1.1, cut for the highest 2% near 3.2. The sample as a whole holds a higher share of the highest values than the screen did.

T1: CRBN, Q96SW2
T1 chain: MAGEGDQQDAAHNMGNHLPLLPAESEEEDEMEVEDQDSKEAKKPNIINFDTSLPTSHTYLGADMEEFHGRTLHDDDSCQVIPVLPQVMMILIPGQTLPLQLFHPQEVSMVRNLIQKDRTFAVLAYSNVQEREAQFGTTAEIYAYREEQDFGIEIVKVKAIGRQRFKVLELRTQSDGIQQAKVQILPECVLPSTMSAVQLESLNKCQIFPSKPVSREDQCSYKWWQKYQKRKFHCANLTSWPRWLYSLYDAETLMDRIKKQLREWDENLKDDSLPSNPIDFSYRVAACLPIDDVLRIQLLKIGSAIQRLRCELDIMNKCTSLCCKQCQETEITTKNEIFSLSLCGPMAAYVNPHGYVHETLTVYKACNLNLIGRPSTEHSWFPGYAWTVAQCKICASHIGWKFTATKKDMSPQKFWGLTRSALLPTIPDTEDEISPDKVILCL


Biological target: T1, CRBN, Q96SW2
Assay: log2 fold change of degron read counts, EGFP-low vs EGFP+ sorted cells (limma voom), compound-induced degradation; higher = more compound-induced degradation of the degron-EGFP fusion; degrons are variants of IKZF1/3 zinc finger 2; compound dose not given here
Details: Jurkat, 18 h
[1] = compound: compound 19 (5-tert-butyl-thalidomide)
[2] = compound: compound 22 (5-morpholino-thalidomide)
[3] = compound: compound 33 (diphenyl IMiD analogue)
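Note: pooled lentiviral library of zinc finger degron-EGFP fusions in mCherry-positive Jurkat cells, FACS-sorted after compound exposure, with degron abundance counted by next-generation sequencing.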

Row | Sequence | log2 fold change of degron read counts [1] | log2 fold change of degron read counts [2] | log2 fold change of degron read counts [3] | log2 fold change of degron read counts (compound: thalidomide)
1 | FNCEICGALFTQKGNLLRHIKL [46F_47N_49E_50I_52G_53A_54L_55F_67L_, Q9UKT9] | 0.13 | -1.53 | -0.743 | -1.13
2 | FDCEICGAYFTQKGNLLRHIKL [46F_47D_49E_50I_52G_53A_54Y_55F_67L_, Q9UKT9] | -0.0199 | -1.26 | -0.229 | -0.2
3 | FTCNICGAMFTQKGNLLRHIKL [46F_47T_49N_50I_52G_53A_54M_55F_67L_, Q9UKT9] | -1.09 | -0.0854 | 0.875 | 0.88
4 | FDCNQCGHNFTQKGNLLRHIKL [46F_47D_49N_50Q_52G_53H_54N_55F_67L_, Q9UKT9] | -2.11 | -2.61 | -2.32 | -2.04
5 | FFCNQCGRDFTQKGNLLRHIKL [46F_47F_49N_50Q_52G_53R_54D_55F_67L_, Q9UKT9] | -2.83 | -3.38 | -3.07 | -2.85
6 | FGCNQCGHIFTQKGNLLRHIKL [46F_47G_49N_50Q_52G_53H_54I_55F_67L_, Q9UKT9] | -1.45 | -1.99 | -2.4 | -1.44
7 | FVCPQCGASFTQKGNLLRHIKL [46F_47V_49P_50Q_52G_53A_54S_55F_67L_, Q9UKT9] | -1.71 | 0.559 | 0.703 | 1.25
8 | FMCEICGANFTQKGNLLRHIKL [46F_47M_49E_50I_52G_53A_54N_55F_67L_, Q9UKT9] | -0.123 | 0.396 | 2.76 | 1.56
9 | LCCNQCGFFCTQKGNLLRHIKL [46L_47C_49N_50Q_52G_53F_54F_55C_67L_, Q9UKT9] | -1.18 | -1.17 | -1.27 | -0.874
10 | FCCPVCGAPFTQKGNLLRHIKL [46F_47C_49P_50V_52G_53A_54P_55F_67L_, Q9UKT9] | 3.13 | 2.6 | 1.7 | 2.1
11 | FGCNVCGAPFTQKGNLLRHIKL [46F_47G_49N_50V_52G_53A_54P_55F_67L_, Q9UKT9] | -0.996 | -1.44 | -1.2 | -1.32
12 | FGCPVCGAPFTQKGNLLRHIKL [46F_47G_49P_50V_52G_53A_54P_55F_67L_, Q9UKT9] | 3.34 | 1.9 | 1.27 | 0.43
13 | FICPVCGAPFTQKGNLLRHIKL [46F_47I_49P_50V_52G_53A_54P_55F_67L_, Q9UKT9] | 1.18 | 3.94 | 2.58 | 3.08
14 | FKCPVCGAPFTQKGNLLRHIKL [46F_47K_49P_50V_52G_53A_54P_55F_67L_, Q9UKT9] | 2.06 | 1.94 | 0.0815 | 2.39
15 | FACPVCGAPFTQKGNLLRHIKL [46F_47A_49P_50V_52G_53A_54P_55F_67L_, Q9UKT9] | 3.58 | 2.58 | 1.07 | 2.23
16 | FICDVCGAPFTQKGNLLRHIKL [46F_47I_49D_50V_52G_53A_54P_55F_67L_, Q9UKT9] | -0.148 | 3.08 | 1.53 | 1.67
17 | FDCPVCGAPFTQKGNLLRHIKL [46F_47D_49P_50V_52G_53A_54P_55F_67L_, Q9UKT9] | 2.39 | 0.488 | 0.886 | 1.55
18 | FSCPVCGAPFTQKGNLLRHIKL [46F_47S_49P_50V_52G_53A_54P_55F_67L_, Q9UKT9] | 3.04 | 2.37 | 1.65 | 2.12
19 | FICNVCGAPFTQKGNLLRHIKL [46F_47I_49N_50V_52G_53A_54P_55F_67L_, Q9UKT9] | -0.34 | 2.49 | 1.6 | 2.07

Row | Sequence | log2 fold change of degron read counts [1] | log2 fold change of degron read counts [2] | log2 fold change of degron read counts [3] | log2 fold change of degron read counts (compound: thalidomide)
20 | FLCPVCGAPFTQKGNLLRHIKL [46F_47L_49P_50V_52G_53A_54P_55F_67L_, Q9UKT9] | 1.29 | 2.67 | 2.93 | 3.41
21 | FDCPICGHFFTQKGNLLRHIKL [46F_47D_49P_50I_52G_53H_54F_55F_67L_, Q9UKT9] | -1.89 | -2.22 | -1.79 | -1.75
22 | FICDVCGAWFTQKGNLLRHIKL [46F_47I_49D_50V_52G_53A_54W_55F_67L_, Q9UKT9] | -2.55 | -1.74 | -0.491 | -1.83
23 | FMCPQCGARFTQKGNLLRHIKL [46F_47M_49P_50Q_52G_53A_54R_55F_67L_, Q9UKT9] | -1.45 | -1.19 | 0.32 | -0.605
24 | FGCNVCGAEFTQKGNLLRHIKL [46F_47G_49N_50V_52G_53A_54E_55F_67L_, Q9UKT9] | -2.62 | -1.85 | -0.606 | -0.925
25 | FTCNQCGRVFTQKGNLLRHIKL [46F_47T_49N_50Q_52G_53R_54V_55F_67L_, Q9UKT9] | -2.75 | -3.29 | -2.33 | -2.08
26 | FWCPVCGAPFTQKGNLLRHIKL [46F_47W_49P_50V_52G_53A_54P_55F_67L_, Q9UKT9] | 3.23 | 2.92 | 2.67 | 1.06
27 | FYCNVCGAPFTQKGNLLRHIKL [46F_47Y_49N_50V_52G_53A_54P_55F_67L_, Q9UKT9] | 2.95 | 2.35 | 1.69 | -0.11
28 | FTCPVCGAPFTQKGNLLRHIKL [46F_47T_49P_50V_52G_53A_54P_55F_67L_, Q9UKT9] | 1.88 | 3.16 | 2.41 | 3.03
29 | FNCPVCGAPFTQKGNLLRHIKL [46F_47N_49P_50V_52G_53A_54P_55F_67L_, Q9UKT9] | 3.41 | 2.62 | 1.33 | 2.25
30 | FNCNVCGAPFTQKGNLLRHIKL [46F_47N_49N_50V_52G_53A_54P_55F_67L_, Q9UKT9] | 1 | -0.317 | -0.912 | -0.29
31 | FHCPVCGAPFTQKGNLLRHIKL [46F_47H_49P_50V_52G_53A_54P_55F_67L_, Q9UKT9] | 3.2 | 2.86 | 2.5 | 1.82
32 | FNCDVCGAPFTQKGNLLRHIKL [46F_47N_49D_50V_52G_53A_54P_55F_67L_, Q9UKT9] | 0.937 | -0.417 | -1.71 | -1.34
33 | FMCPVCGAPFTQKGNLLRHIKL [46F_47M_49P_50V_52G_53A_54P_55F_67L_, Q9UKT9] | 2.53 | 3.59 | 3.09 | 2.96
34 | FYCPVCGAPFTQKGNLLRHIKL [46F_47Y_49P_50V_52G_53A_54P_55F_67L_, Q9UKT9] | 3.48 | 3.24 | 2.82 | 1.62
35 | FYCDVCGAPFTQKGNLLRHIKL [46F_47Y_49D_50V_52G_53A_54P_55F_67L_, Q9UKT9] | 3.09 | 2.39 | 1.86 | -0.588
36 | FECPVCGAPFTQKGNLLRHIKL [46F_47E_49P_50V_52G_53A_54P_55F_67L_, Q9UKT9] | 1.88 | -0.29 | 1.64 | 2.65
37 | FVCPVCGAPFTQKGNLLRHIKL [46F_47V_49P_50V_52G_53A_54P_55F_67L_, Q9UKT9] | 1.79 | 3.33 | 2.13 | 3.19
